Records with an inconclusive call do not appear. Active and inactive are the calls of the source. The calls were made as follows: active = hit-call score of the fitted dose curve at least 0.9, where 1 is the maximum; inconclusive = response in the unintended direction; inactive = score below 0.9.
Legend:
[1] = molecular target: human Phosphodiesterase 10 (PDE10), PDE10A (gene 10846) (UniProt Q9Y233); test: NVS_ENZ_hPDE10: NovaScreen (NVS) Enzymatic Assay for human Phosphodiesterase 10 (PDE10) (AID 2283195)
Procedure, shortened: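 PDE10A, cell-free; 1 h incubation; fluorescence intensity + electrophoretic mobility shift separating substrate/product; DMSO = baseline; 25 uM duplicate primary, CRC up to 50 uM.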

[2] = molecular target: human Adenosine A1 Receptor (AdoRA1), ADORA1 (gene 134) (UniProt P30542); test: NVS_GPCR_hAdoRA1: NovaScreen (NVS) G Protein-Coupled Receptor Assay for human Adenosine A1 Receptor (AdoRA1) (AID 2283254)
Procedure, shortened: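 Hum. cortical membranes + radioligand, cmpd 1 h; filtration, scintillation count. Readout = decrease vs DMSO. Primary 25 uM dup; hits → conc. series.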

[3] = molecular target: human Ephrin type-A Receptor 1 (EphA1), EPHA1 (gene 2041) (UniProt P21709); test: NVS_ENZ_hEphA1: NovaScreen (NVS) Enzymatic Assay for human Ephrin type-A Receptor 1 (EphA1) (AID 2283158);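 also: activity is signal loss versus DMSO meaning EphA1 kinase inhibition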
Procedure, shortened: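 Biochemical kinase assay run cell-free; 1 h incubation; readout is fluorescence with mobility-shift separation of product. Concentration-response up to 50 uM for actives from a 25 uM screen.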

[4] = molecular target: human Phosphoinositide 3-kinase alpha (PI3Ka), PIK3CA (gene 5290) (UniProt P42336); test: NVS_ENZ_hPI3Ka: NovaScreen (NVS) Enzymatic Assay for human Phosphoinositide 3-kinase alpha (PI3Ka) (AID 2283196)
Procedure, shortened: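 Chemicals were first screened at 25 uM in duplicate, then hits were run as concentration series up to 50 uM. Enzyme activity was measured by fluorescence after mobility-shift separation, with loss of signal relative to DMSO taken as activity.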

[5] = molecular target: human Thromboxane A2 Receptor (TXA2), TBXA2R (gene 6915) (UniProt P21731); test: NVS_GPCR_hTXA2: NovaScreen (NVS) G Protein-Coupled Receptor Assay for human Thromboxane A2 Receptor (TXA2) (AID 2283282);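 also: actives reduce bound radioligand signal relative to DMSO baseline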
Procedure, shortened: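 Biochem binding, human platelets, cell-free; competitive radioligand displacement; 1 h; filter radiodetection. 25 uM duplicate primary, conc. series secondary; DMSO neg. ctrl.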

[6] = molecular target: human Caspase 5 (CASP5), CASP5 (gene 838) (UniProt P51878); test: NVS_ENZ_hCASP5: NovaScreen (NVS) Enzymatic Assay for human Caspase 5 (CASP5) (AID 2283137)
Procedure, shortened: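 Recombinant E. coli-expressed human caspase 5 in a cell-free enzyme assay; fluorescence intensity read 2 hours after chemical dosing. Single-concentration duplicate screen at 25 uM, then concentration-response up to 50 uM for hits; DMSO negative control.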

[7] = molecular target: human Dual Specificity Protein Phosphatase 3 (DUSP3), DUSP3 (gene 1845) (UniProt P51452); test: NVS_ENZ_hDUSP3: NovaScreen (NVS) Enzymatic Assay for human Dual Specificity Protein Phosphatase 3 (DUSP3) (AID 2283152);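 also: phosphatase activity of recombinant human DUSP3 on a fluorogenic substrate without cells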
Procedure, shortened: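 Cell-free assay with recombinant human DUSP3 and fluorogenic substrate, read by fluorescence intensity. Primary screen ran duplicate at 25 uM; actives followed up in concentration series; loss of signal versus DMSO scored.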

[8] = molecular target: sheep Cyclooxygenase-1 (Cox1), PTGS1 (gene 443551) (UniProt P05979); test: NVS_ENZ_oCOX1: NovaScreen (NVS) Enzymatic Assay for sheep Cyclooxygenase-1 (Cox1) (AID 2283239);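 also: actives reduce cyclooxygenase activity so potencies are for inhibitors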
Procedure, shortened: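 Native ovine seminal vesicle protein serves as enzyme source in this biochemical assay. Colorimetric signal is recorded 0.66 h after chemical addition, and decreases versus the DMSO control define activity.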

[9] = molecular target: human Matrix Metalloproteinase-9 (MMP9), MMP9 (gene 4318) (UniProt P14780); test: NVS_ENZ_hMMP9: NovaScreen (NVS) Enzymatic Assay for human Matrix Metalloproteinase-9 (MMP9) (AID 2283190);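 also: cell-free recombinant MMP9 protease activity read by fluorescent substrate signal; active means inhibition seen as loss of fluorescence signal versus DMSO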
Procedure, shortened: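 Inhibition was scored as loss of fluorescence signal against DMSO controls. The recombinant protease was exposed to chemicals for 1 hour before reading; initial testing used 25 uM in duplicate.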

[10] = molecular target: human Beta-secretase (BACE), BACE1 (gene 23621) (UniProt P56817); test: NVS_ENZ_hBACE: NovaScreen (NVS) Enzymatic Assay for human Beta-secretase (BACE) (AID 2283140);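 also: hits are inhibitors that reduce fluorescent substrate signal versus DMSO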
Procedure, shortened: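 Cell-free fluorescence-intensity assay of recombinant BACE1 expressed in SF9 cells, read 1 hour after dosing. Loss of signal indicates reduced protease activity, fitted relative to DMSO negative control. Primary screen at 25 uM in duplicate; actives followed in concentration series.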

[11] = molecular target: rat Thyrotropin Releasing Hormone Receptor (TRH), Trhr (gene 25570) (UniProt Q01717); test: NVS_GPCR_rTRH: NovaScreen (NVS) G Protein-Coupled Receptor Assay for rat Thyrotropin Releasing Hormone Receptor (TRH) (AID 2283329);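 also: hit means lower bound tracer signal versus DMSO baseline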
Procedure, shortened: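 Rat forebrain membrane prep, radioligand displacement, filter scintillation readout at 4 h. Single conc 25 uM, duplicate; actives retested as concentration series. DMSO = negative control/baseline.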

[12] = molecular target: guinea pig Opioid, Kappa 1 Receptor (OpiateK), OPRK1 (gene 100135587) (UniProt P41144); test: NVS_GPCR_gOpiateK: NovaScreen (NVS) G Protein-Coupled Receptor Assay for guinea pig Opioid, Kappa 1 Receptor (OpiateK) (AID 2283252);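 also: radioligand displacement from kappa opioid receptor in guinea pig cerebellar membranes; active means reduced radioligand binding relative to DMSO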
Procedure, shortened: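 Signal is scintillation counts of filter-trapped radioligand bound to guinea pig cerebellar membrane receptor, measured 2 hours post-dosing. Activity is loss of binding versus DMSO, first at 25 uM in duplicate, then as concentration series for actives.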

[13] = molecular target: Muscarinic acetylcholine receptor M2 (Homo sapiens) (UniProt P08172); test: NVS_GPCR_hM2: NovaScreen (NVS) G Protein-Coupled Receptor Assay for human Muscarinic, M2 Receptor (AID 2283273)
Procedure, shortened: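 CHO membrane prep, radioligand + test compound, 1 h; filtration, scintillation count. Screen 25 uM duplicate → conc. series for actives. Readout: decrease in binding vs DMSO control.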

[14] = molecular target: human Neurokinin, NK2 Receptor, TACR2 (gene 6865) (UniProt P21452); test: NVS_GPCR_hNK2: NovaScreen (NVS) G Protein-Coupled Receptor Assay for human Neurokinin, NK2 Receptor (AID 2283278);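 also: actives reduce bound radioligand signal relative to DMSO baseline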
Procedure, shortened: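 Filter-based scintillation counting measured radioligand bound to receptor extracted from CHO cells, 4 hours after compound addition. Chemicals screened first at 25 uM in duplicate, with actives retested in concentration series relative to DMSO.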

[15] = molecular target: Sodium channel protein type 1 subunit alpha (Rattus norvegicus) (UniProt P04774); test: NVS_IC_rNaCh_site2: NovaScreen (NVS) Ion Channel Assay for rat Sodium Channel, Site 2 (NaCh) (AID 2283322);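 also: hit means loss of radioligand binding signal relative to DMSO so AC50 marks displacement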
Procedure, shortened: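 Membranes: rat forebrain. Format: competitive radioligand displacement, filter separation, scintillation readout, 1 h exposure. Primary screen in duplicate at 25 uM; actives retested in concentration series.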

human Ephrin type-A Receptor 1 (EphA1), EPHA1 (gene 2041), sequence (P21709 whole entry, looked up): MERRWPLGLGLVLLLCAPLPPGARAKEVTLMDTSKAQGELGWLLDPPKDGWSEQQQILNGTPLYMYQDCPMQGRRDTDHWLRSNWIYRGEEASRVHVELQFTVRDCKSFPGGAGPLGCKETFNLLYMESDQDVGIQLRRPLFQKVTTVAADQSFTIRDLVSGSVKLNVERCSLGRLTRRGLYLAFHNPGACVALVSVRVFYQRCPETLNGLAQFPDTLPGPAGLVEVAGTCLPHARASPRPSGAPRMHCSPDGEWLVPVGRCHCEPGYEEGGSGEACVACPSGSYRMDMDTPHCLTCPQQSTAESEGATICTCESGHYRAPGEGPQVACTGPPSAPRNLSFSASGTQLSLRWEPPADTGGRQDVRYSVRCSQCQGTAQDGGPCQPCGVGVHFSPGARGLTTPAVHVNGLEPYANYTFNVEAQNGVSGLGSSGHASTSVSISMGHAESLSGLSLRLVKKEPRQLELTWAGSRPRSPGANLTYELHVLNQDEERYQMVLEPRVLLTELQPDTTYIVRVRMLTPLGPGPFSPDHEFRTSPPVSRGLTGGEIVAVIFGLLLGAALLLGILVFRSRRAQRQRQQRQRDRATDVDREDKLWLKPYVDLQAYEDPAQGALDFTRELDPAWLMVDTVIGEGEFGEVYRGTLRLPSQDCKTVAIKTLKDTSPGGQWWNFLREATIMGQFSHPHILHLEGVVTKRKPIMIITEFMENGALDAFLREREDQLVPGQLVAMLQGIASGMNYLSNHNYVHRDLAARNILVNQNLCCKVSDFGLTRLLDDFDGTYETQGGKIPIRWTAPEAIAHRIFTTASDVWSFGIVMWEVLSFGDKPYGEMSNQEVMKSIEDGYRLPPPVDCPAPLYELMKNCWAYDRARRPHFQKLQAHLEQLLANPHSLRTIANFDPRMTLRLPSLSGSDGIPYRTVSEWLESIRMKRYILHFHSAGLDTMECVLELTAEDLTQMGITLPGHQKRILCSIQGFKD
human Thromboxane A2 Receptor (TXA2), TBXA2R (gene 6915), sequence (P21731 whole entry, looked up): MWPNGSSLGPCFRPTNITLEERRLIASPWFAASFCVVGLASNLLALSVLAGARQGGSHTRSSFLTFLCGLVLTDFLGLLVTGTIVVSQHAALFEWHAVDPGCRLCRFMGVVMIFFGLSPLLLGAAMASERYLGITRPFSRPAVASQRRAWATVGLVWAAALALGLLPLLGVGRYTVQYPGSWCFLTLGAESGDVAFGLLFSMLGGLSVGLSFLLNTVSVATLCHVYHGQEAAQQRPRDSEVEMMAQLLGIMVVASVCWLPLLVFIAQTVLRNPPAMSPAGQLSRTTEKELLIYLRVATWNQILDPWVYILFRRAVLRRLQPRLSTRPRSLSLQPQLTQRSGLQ
human Phosphoinositide 3-kinase alpha (PI3Ka), PIK3CA (gene 5290), sequence (P42336 whole entry, looked up): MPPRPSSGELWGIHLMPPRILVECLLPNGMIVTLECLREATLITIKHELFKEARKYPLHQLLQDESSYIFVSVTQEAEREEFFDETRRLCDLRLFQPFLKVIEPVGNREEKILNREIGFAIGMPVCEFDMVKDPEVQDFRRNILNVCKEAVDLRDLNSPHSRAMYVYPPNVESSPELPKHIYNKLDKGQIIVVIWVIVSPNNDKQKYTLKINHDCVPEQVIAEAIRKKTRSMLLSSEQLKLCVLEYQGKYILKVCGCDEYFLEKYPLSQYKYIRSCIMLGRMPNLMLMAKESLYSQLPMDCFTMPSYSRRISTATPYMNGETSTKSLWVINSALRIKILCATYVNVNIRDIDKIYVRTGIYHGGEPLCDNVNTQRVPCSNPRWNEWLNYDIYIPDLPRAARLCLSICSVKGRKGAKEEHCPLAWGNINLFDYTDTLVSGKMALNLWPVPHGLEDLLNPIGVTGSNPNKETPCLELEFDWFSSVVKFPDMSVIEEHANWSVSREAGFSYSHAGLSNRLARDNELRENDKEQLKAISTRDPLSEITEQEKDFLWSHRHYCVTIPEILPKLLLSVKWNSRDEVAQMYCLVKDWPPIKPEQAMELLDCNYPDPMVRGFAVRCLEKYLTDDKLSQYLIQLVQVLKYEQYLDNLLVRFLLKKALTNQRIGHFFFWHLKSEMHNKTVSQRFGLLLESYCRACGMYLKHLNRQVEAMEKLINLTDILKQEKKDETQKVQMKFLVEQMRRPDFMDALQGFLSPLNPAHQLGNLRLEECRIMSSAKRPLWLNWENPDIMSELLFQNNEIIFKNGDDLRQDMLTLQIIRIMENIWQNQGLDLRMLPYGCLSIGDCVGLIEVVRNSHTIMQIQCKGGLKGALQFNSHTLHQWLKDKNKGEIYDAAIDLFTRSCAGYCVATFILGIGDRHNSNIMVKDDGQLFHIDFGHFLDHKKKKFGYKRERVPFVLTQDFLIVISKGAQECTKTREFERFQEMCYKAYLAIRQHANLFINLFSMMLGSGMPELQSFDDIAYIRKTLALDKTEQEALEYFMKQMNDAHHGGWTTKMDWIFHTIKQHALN
human Caspase 5 (CASP5), CASP5 (gene 838), sequence (P51878 whole entry, looked up): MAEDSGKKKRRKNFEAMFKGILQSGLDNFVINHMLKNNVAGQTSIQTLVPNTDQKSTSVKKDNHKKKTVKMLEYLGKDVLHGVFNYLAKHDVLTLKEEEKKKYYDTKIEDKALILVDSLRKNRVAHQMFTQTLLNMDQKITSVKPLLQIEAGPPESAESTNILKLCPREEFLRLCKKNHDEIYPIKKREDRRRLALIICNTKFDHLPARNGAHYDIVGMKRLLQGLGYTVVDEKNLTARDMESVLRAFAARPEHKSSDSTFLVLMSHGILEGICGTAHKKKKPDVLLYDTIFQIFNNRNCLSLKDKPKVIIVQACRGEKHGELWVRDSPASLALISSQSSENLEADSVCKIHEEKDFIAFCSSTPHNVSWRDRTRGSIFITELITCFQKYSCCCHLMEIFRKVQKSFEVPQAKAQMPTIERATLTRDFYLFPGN
human Beta-secretase (BACE), BACE1 (gene 23621), sequence (P56817 whole entry, looked up): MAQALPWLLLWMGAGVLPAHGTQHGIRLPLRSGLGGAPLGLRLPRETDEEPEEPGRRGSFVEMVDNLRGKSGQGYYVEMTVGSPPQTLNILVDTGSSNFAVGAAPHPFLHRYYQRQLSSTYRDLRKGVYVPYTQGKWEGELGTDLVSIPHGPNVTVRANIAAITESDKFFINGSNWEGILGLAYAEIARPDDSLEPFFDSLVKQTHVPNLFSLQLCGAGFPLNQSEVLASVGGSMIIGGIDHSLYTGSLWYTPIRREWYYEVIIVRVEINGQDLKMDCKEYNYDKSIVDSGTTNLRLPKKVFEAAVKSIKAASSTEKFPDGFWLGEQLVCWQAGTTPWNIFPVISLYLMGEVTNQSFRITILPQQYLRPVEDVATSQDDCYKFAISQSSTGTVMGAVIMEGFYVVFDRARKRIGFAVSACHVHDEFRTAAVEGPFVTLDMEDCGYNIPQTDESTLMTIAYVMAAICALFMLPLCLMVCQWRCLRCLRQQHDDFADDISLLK
human Matrix Metalloproteinase-9 (MMP9), MMP9 (gene 4318), sequence (P14780 whole entry, looked up): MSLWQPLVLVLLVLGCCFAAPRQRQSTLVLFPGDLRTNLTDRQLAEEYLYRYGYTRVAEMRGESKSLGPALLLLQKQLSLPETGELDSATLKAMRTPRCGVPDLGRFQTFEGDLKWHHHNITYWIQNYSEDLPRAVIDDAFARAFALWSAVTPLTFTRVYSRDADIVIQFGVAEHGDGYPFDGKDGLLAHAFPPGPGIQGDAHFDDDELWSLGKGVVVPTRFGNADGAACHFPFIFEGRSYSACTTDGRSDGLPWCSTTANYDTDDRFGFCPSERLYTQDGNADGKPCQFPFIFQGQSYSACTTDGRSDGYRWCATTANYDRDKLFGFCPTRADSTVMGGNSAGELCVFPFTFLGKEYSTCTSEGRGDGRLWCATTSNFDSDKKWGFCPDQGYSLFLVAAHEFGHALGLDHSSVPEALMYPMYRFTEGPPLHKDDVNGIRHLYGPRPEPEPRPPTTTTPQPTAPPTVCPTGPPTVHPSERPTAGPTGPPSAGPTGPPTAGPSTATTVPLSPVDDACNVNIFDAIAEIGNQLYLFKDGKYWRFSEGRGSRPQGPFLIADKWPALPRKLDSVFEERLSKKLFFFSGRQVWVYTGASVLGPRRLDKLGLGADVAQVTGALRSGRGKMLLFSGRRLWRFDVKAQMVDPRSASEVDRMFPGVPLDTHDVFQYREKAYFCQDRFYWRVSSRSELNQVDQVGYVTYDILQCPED
sheep Cyclooxygenase-1 (Cox1), PTGS1 (gene 443551), sequence (P05979 whole entry, looked up): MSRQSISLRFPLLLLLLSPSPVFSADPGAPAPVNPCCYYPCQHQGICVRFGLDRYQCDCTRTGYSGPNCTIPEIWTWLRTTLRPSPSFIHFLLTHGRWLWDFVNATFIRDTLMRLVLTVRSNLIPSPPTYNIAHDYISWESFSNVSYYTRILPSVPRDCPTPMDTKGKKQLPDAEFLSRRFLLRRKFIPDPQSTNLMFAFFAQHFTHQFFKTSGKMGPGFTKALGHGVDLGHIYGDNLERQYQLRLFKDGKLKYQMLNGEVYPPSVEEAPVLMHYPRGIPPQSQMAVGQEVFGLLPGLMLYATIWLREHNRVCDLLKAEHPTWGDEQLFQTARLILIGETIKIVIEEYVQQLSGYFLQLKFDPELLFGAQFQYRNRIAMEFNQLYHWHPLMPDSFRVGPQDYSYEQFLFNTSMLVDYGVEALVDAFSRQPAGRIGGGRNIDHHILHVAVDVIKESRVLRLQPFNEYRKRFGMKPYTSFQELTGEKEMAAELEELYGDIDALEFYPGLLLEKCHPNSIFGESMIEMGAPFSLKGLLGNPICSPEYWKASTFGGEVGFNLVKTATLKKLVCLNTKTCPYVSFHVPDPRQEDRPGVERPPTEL
human Adenosine A1 Receptor (AdoRA1), ADORA1 (gene 134), sequence (P30542 whole entry, looked up): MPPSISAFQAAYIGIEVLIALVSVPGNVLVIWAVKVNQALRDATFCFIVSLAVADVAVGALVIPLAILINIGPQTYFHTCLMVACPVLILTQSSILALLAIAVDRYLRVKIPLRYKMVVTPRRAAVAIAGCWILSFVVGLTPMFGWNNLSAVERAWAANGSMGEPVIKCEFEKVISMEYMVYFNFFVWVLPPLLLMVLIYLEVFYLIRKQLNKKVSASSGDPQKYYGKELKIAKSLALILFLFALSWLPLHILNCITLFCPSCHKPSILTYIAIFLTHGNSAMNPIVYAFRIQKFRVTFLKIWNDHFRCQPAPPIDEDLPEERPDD

## Cn1c(=O)[nH]c2ncn(C)c2c1=O
[1]
  outcome: inactive
[2]
  AC50: 25 µM (active)

## OCCCS
[1]
  outcome: inactive

## Cc1ccc(N)c([N+](=O)[O-])c1
[3]
  AC50: 43.4 µM (active)
[1]
  AC50: 25 µM (active)
[4]
  outcome: inactive
[5]
  outcome: inactive

## CC(C)(C)c1n[nH]c(=O)n(N)c1=O
[1]
  outcome: inactive

## N#[N+]c1ccc2c(S(=O)(=O)[O-])cccc2c1O
[6]
  AC50: 9.03 µM (active)
[7]
  AC50: 14.9 µM (active)
[3]
  outcome: inactive
[4]
  outcome: inactive
[8]
  AC50: 5.62 µM (active)

## COc1ccc2nc(N)sc2c1
[8]
  AC50: 14.9 µM (active)

## C/C=C\C/C=C/CCCCCCCCOC(C)=O
[3]
  outcome: inactive
[9]
  AC50: 13.7 µM (active)
[8]
  AC50: 25 µM (active)

## COCCOCCOCCOCCOC
[3]
  outcome: inactive
[4]
  outcome: inactive

## C=CCOCC(O)CCl (centres undefined)
[6]
  outcome: inactive
[10]
  outcome: inactive

## c1ccc2c(c1)ccc1cc3c(ccc4ccccc43)cc12
[6]
  AC50: 5.15 µM (active)
[10]
  AC50: 13 µM (active)
[9]
  AC50: 4.46 µM (active)
[8]
  AC50: 22.5 µM (active)
[11]
  outcome: inactive

## NC(=O)NNC(N)=O
[1]
  outcome: inactive

## O=CN1CCCCC1
[1]
  outcome: inactive

## CCCCCCCCCCc1ccccc1
[1]
  outcome: inactive

## O=Nc1ccc(O)cc1
[6]
  AC50: 13.5 µM (active)
[1]
  outcome: inactive

## CC(CC=O)CCCC(C)(C)O (centres undefined)
[8]
  outcome: inactive

## CC1OC1C1CCC2(C)OC2C1 (centres undefined)
[1]
  outcome: inactive

## S=C(NC1CCCCC1)NC1CCCCC1
[3]
  outcome: inactive
[9]
  AC50: 6.33 µM (active)
[5]
  AC50: 1.56 µM (active)

## CCCCC(CC)COC(=O)c1ccccc1O (centres undefined)
[10]
  AC50: 11.1 µM (active)

## C#CC1(O)CC[C@H]2[C@@H]3CCC4=CCCC[C@@H]4[C@H]3CC[C@@]21C (some centres undefined)
[12]
  outcome: inactive

## O=C(Nc1ccccc1SSc1ccccc1NC(=O)c1ccccc1)c1ccccc1
[2]
  AC50: 25 µM (active)

## CC(C)c1ccc(C=O)cc1
[13]
  outcome: inactive

## O=C(Cl)c1cc(C(=O)Cl)cc(C(=O)Cl)c1
[14]
  AC50: 15 µM (active)

## C=COCCCC
[5]
  AC50: 25 µM (active)

## CCCCCCCCc1ccc(Nc2ccc(CCCCCCCC)cc2)cc1
[5]
  outcome: inactive

## COCc1c(C(C)C)nc(C(C)C)c(/C=C/[C@@H](O)C[C@@H](O)CC(=O)O)c1-c1ccc(F)cc1
[15]
  AC50: 1.81 µM (active)
